From PubChem BioAssay AID1443 (Sanford-Burnham Center for Chemical Genomics, 2008)
Hit rate of the full screen: of about 220,000 compounds, about 880 (0.4%) were called active.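 Rule for the calls: active = cell killing above 50% in the first pass at 4 µM, then a duplicate retest at 5 µM averaging 50% or more; inactive = the rest.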 This excerpt belongs to a sample that is enriched for actives.

experiment: PPC-1 cell viability loss under TRAIL – PPC-1 cells, ATPLite luminescence, uHTS, TRAIL potentiator project, primary screen (AID 1443); details: PPC-1 cells + TRAIL, hits give high values; at 4 µM unless noted;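 note: plate controls were cells with TRAIL plus DMSO for no effect and medium-only wells lacking cells for full effect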

Structure (SMILES) | cell killing (% activity)
Cc1ccnc(NC(=O)c2ccoc2C)c1 | 0% (inactive)
Cc1ccc(C)n1NC(=O)c1ccc([N+](=O)[O-])cc1 | 11.3% (inactive)
OCCCNc1nccc(-c2cc(Nc3cccc(Cl)c3)ncn2)n1 | 80.9% (active)
COc1ccc(C(=O)Nc2ccccc2C(=O)N/N=C/c2ccc(O)c(OC)c2)cc1 | 96.7% [at 5 µM] (active)
CC(C(=O)Nc1ccc(F)c(F)c1F)N1CCCCCC1 (stereo unspecified) | 30.5% (inactive)
COc1ccc(C(=O)Nc2nncs2)c(OC)c1 | 21.1% (inactive)
Cc1ccnc(NC(=O)Cn2ccc([N+](=O)[O-])n2)c1 | -4.4% (inactive)
CC[C@@H](C)[C@@H](C(=O)N1CCN(C(=O)OC(C)(C)C)CC1)n1cc(CCC(=O)O)nn1 | 19% (inactive)
Cc1ccc(NS(=O)(=O)c2ccc(N/N=C/c3ccccc3OCC(=O)O)c([N+](=O)[O-])c2)c(C)c1 | -2.4% (inactive)
COc1cccc(CC(=O)Nc2ccc(-c3csc(C)n3)cc2)c1 | 2.3% (inactive)
CN(C)/C=C(/C(=O)c1ccc(Cl)c(Cl)c1)c1nnnn1-c1ccccc1 | 10.3% (inactive)
O=C(O)COCC(=O)NCc1csc2ccc(Cl)cc12 | 6.2% (inactive)
Cc1cc(-n2cnc(-c3cn(C)nc3C)n2)no1 | -10.4% (inactive)
C=C(C)CNC(=S)Nc1ccc(S(=O)(=O)Nc2cnc3ccccc3n2)cc1 | 12.5% (inactive)
O=C(c1ccc(F)cc1)n1cc(C(=S)N2CCOCC2)c2ccccc21 | 21% (inactive)
Cc1ccc(-c2cc(C(=O)N/N=C/C=C/c3ccco3)c3ccccc3n2)cc1C | 55.7% [at 5 µM] (active)
Cc1ccc(NC(=O)CCC(=O)N/N=C/c2ccco2)c(C)c1 | 5.1% (inactive)
COc1cccc(/C=N\NC(=O)C2=NNC(=O)C2C)c1O (stereo unspecified) | 24.7% (inactive)
COc1ccc(C(=O)Nc2ccccc2C(=O)N/N=C/c2ccccc2OC)cc1 | 28.7% (inactive)
CC(=O)c1sc(NC(=O)c2cccc3ccccc23)nc1C | 32% (inactive)
CCOC(=O)c1sc(NC(=O)CSc2nc3c(c(=O)n2-c2ccccc2)SCC3)c(C(=O)OCC)c1C | 5.5% (inactive)

Structure (SMILES) | cell killing (% activity)
O=S(=O)(Nc1ccc(OC(F)(F)F)cc1)c1cccc2nonc12 | 7.3% (inactive)
Cc1noc(C)c1S(=O)(=O)N(C)Cc1ccccc1 | 17.3% (inactive)
COc1ccc(NC(=O)C2CCC(CNc3c(N4CCCCC4)c(=O)c3=O)CC2)c(OC)c1 (stereo unspecified) | -39.4% (inactive)
Cc1ccc(C(=O)NNC2=Nc3cc([N+](=O)[O-])ccc3OC2)cc1 | -2.5% (inactive)
c1c2c(cc3sc(N4CCCCC4)nc13)OCCO2 | 65.8% (active)
CC(C)C(C)(C#N)NC(=O)CSc1nc2scc(-c3ccccc3)c2c(=O)[nH]1 (stereo unspecified) | 22.3% (inactive)
COc1ccc(-c2cn3ccsc3n2)cc1 | 46.2% (inactive)
Cc1c(C(=O)c2cccc([N+](=O)[O-])c2)c2ccccn2c1CCC#N | 33.6% (inactive)
Cc1ccc2nsnc2c1S(=O)(=O)N1CCCC1C(=O)O (stereo unspecified) | 13.9% (inactive)
O=C(c1ccc(F)cc1)n1c(=S)nc2ccccn21 | 81.3% [at 5 µM] (active)
O=C(COC(=O)Cc1ccc(Br)cc1)Nc1c(F)c(F)c(F)c(F)c1F | 17% (inactive)
COc1cccc(/C=C/c2ccc3ccccc3n2)c1OC(C)=O | 70.3% [at 5 µM] (active)
Cc1nonc1C(=O)N/N=C/c1ccc(O)cc1 | -5.1% (inactive)
O=C(CCS(=O)(=O)c1ccccc1Cl)Nc1ccc(S(=O)(=O)Nc2ncccn2)cc1 | 1.8% (inactive)
O=C(CSc1nnc(C2CC2)n1Cc1ccccc1)Nc1cccnc1Cl | 9.8% (inactive)
COc1ccc(-c2noc(-c3cccc(OC)c3OC)n2)cc1OC | 18.8% (inactive)
O=S(=O)(NCC1CCCO1)c1cnc(Cl)c(Cl)c1 (stereo unspecified) | -24.2% (inactive)
O=C(NCc1ccccn1)c1cc(-c2ccccc2Cl)on1 | 24.5% (inactive)
Cc1ccc(C(=O)N/C(=C\c2ccco2)C(=O)NC2CCS(=O)(=O)C2)cc1 (stereo unspecified) | 9.8% (inactive)
COC(C(=O)Nc1ccc(S(=O)(=O)Nc2ccc(C)c(C)c2)cc1)c1ccccc1 (stereo unspecified) | 19.1% (inactive)
COc1ccc(-c2csc(Nc3ccccn3)n2)cc1 | 26.9% (inactive)

Structure (SMILES) | cell killing (% activity)
Cc1ccc(-c2cn3cc(C)ccc3n2)cc1 | 86.4% [at 5 µM] (active)
CC(=O)c1ccc(NC(=O)C2CC(=O)Nc3nc4ccccc4n32)cc1 (stereo unspecified) | 27.4% (inactive)
CCOC(=O)c1c(C)[nH]c(=S)c(C#N)c1-c1ccccc1 | 18.1% (inactive)
O=C(Nc1nnc(SCc2ccccc2Cl)s1)c1cccc([N+](=O)[O-])c1 | 2.1% (inactive)
O=c1c(-c2ccccc2)cnc2n1CCS2 | -3.9% (inactive)
COC(=O)[C@H](CC(C)C)NC(=O)N1CCCCC1C (stereo partly specified) | 8.6% (inactive)
CCCc1cc(=O)[nH]c(SCC(=O)N2CCN(S(=O)(=O)c3ccc(C)cc3C)CC2)n1 | -8.7% (inactive)
CC(C)c1ccc(NC(=S)NNc2ccc(Cl)c(C(=O)O)c2)cc1 | -1.7% (inactive)
N#CCc1ccc(OC(=O)c2cccnc2)cc1 | 0.5% (inactive)
Cn1c(=NC(=O)CSCC(=O)N2CCOCC2)sc2ccccc21 | 11.5% (inactive)
Brc1ccc2nc(N3CCCC3)sc2c1 | -2.5% (inactive)
Cc1csc(SCC(=O)Nc2sccc2C#N)n1 | 10.6% (inactive)
Cc1nc(-c2ccc(Cl)cc2)sc1C(=O)CBr | 11.1% (inactive)
COc1ccc(Cl)cc1NC(=O)Cn1nc(-c2ccc(C)cc2)n(C)c1=S | 14.2% (inactive)
COc1ccc(-c2noc(-c3ccc(C)cc3)n2)cc1 | 25.4% (inactive)
CN1C(=O)/C(=C/C=C2\SCCN2C)OC1=S | 7.1% (inactive)
COc1ccc(-c2nc(-c3ccccc3)no2)c(OC)c1 | 68% [at 5 µM] (active)
N#C/C(=C\C1=C(N2CCOCC2)C(=C\c2ccccc2)/CC1)C(=O)Nc1ccccc1F | 3.4% (inactive)
Cc1cc(C)c2c(NC(=O)C3CC3)nn(C)c2n1 | 0.3% (inactive)
